Compound activity deposited in PubChem by several laboratories.
Rows were chosen to be rich in hits. Some 2% of all compounds tested hit in one or more screens of this group.
Gli-Sufu block: blocks Gli-Sufu signaling in a luciferase reporter; inhibition, % at 5 µM; Sufu-KO-LIGHT fibroblasts, Gli luciferase reporter luminescence; 340,000 compounds, 0.74% hits;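 active means inhibition above about 55%, limit read from the data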;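 further: 0% = DMSO-treated cells and 100% = wells with medium but no cells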
GalR3 antag: blocks the human galanin receptor 3; O60755; HEK293 GalR3-CNG cAMP membrane potential fluorescence; galR3 body fused to GalR1 C-terminus; inhibition, % at 3 µM; 360,000 compounds, 0.44% hits;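 active means inhibition above the screen-wide average plus 3 SD, cut at about 13% in these data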;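 further: forskolin and galanin both at EC90 stimulate the cells; cAMP rise reported by CNG channel membrane potential dye signal; 0% = forskolin plus galanin with DMSO and 100% = forskolin alone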
697 NFkB inh: lowers PMA/ionomycin-induced NF-kB signal in 697 B cells | AID 435022 | 330,000 compounds, 0.33% hits | inhibition, % at 4 µM | 697 B-cell NF-kB luciferase reporter, 16 h; in the data active means inhibition above about 35%
Jurkat NFkB inh: inhibitors of the PMA/ionomycin-induced NF-kB reporter in Jurkat cells; PMA/ionomycin-induced NF-kB luciferase reporter, luminescence; AID 435003; inhibition, % at 4 µM; 330,000 compounds, 0.53% hits; in the data active means inhibition above about 50%
COUP-TFII inh: NR2F2 (human) inhibition, primary screen; AID 686940; 370,000 compounds, 0.7% hits; HEK293T NGFI-A luciferase reporter, luminescence; P24468; inhibition, % at 8.6 µM;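 active means inhibition above a per-plate cutoff, mean inhibition of test wells between control levels plus 3 SD, cut at about 38% in these data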;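 further: cells cotransfected with COUP-TFII expression vector driving the NGFI-A reporter; 0% = median of COUP-TF2 test wells and 100% = reporter-only cells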
Target sequence (P24468 whole entry, looked up): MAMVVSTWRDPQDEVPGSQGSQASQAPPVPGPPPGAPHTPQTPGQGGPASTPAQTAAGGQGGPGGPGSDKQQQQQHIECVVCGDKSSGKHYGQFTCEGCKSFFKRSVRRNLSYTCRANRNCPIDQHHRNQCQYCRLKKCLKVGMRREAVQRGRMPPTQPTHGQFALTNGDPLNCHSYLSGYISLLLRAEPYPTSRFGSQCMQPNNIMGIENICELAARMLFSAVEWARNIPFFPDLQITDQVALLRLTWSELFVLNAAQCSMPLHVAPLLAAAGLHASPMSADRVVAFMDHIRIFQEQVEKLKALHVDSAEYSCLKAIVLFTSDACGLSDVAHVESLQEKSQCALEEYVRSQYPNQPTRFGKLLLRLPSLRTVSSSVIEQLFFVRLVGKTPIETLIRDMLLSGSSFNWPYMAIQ
Gli antag conf: Gli-SUFU antagonism confirmation, single concentration | shares compounds with Gli-Sufu block | Sufu-KO-LIGHT cells, Gli luciferase reporter, luminescence | inhibition, % at 5 µM | 2,500 compounds, 40% hits | AID 602428;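 active means mean inhibition at 5 µM reaching about 45%, limit read from the data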;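 further: plate controls were DMSO-treated cells for no effect and wells lacking cells for full effect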
SufuKO cytotox: counter-screen for Gli-SUFU antagonists: cytotoxicity; shares compounds with Gli-Sufu block; Sufu-KO-LIGHT cells cytotoxicity, ATP luminescence; cytotoxicity, % at 5 µM; 2,500 compounds, 32% hits;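 active means mean cytotoxicity at 5 µM above about 25%, limit read from the data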;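 further: cells exposed to compound overnight for roughly 16 to 18 hours; plate controls were DMSO wells with cells for no effect and medium without cells for full effect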
Wnt3a counter: Wnt3a reporter inhibition counter-screen; shares compounds with Gli-Sufu block; 2,500 compounds, 20% hits; Wnt-LIGHT cells, Wnt3a-driven luciferase reporter, luminescence; inhibition, % at 6.25 µM; AID 651995;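 active means mean inhibition above about 25%, limit read from the data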
The depositor's hits bear a star; . = not tested or not shown.

SMILES	Gli-Sufu block	GalR3 antag	697 NFkB inh	Jurkat NFkB inh	COUP-TFII inh	Gli antag conf	SufuKO cytotox	Wnt3a counter
CCOc1ccccc1N1CCN(C(=O)CNC(=O)c2ccc(OC)c(OC)c2)CC1	71*	-5	-5	-14	20	10	9	-27
Cc1cc(C(=O)Nc2cnc3ccccc3c2)ccc1[N+](=O)[O-]	-63	-4	-40	-116	-43	.	.	.
Cn1c(CNc2ccc(Cl)cc2)nc2ccccc21	-72	2	-16	-20	-54	.	.	.
Cc1ccc(S(=O)(=O)CC2CSc3nc(N)cc(=O)n32)cc1 (stereo not given)	8	6	-40	2	-8	.	.	.
FC(F)(F)c1nc(-c2cccs2)ncc1-c1nnnn1-c1ccc(Cl)cc1	58*	-4	-34	15	4	58*	39*	1
Brc1ccc(-c2c[n+]3c(n2-c2ccccc2)SCC3)cc1	63*	-4	-35	9	18	60*	25*	-4
Cc1cccc(C)c1NC(=S)N(CCN1CCCCCC1)Cc1ccco1	52	-6	5	10	6	29	8	-12
COC(=O)COc1ccc2c(=O)c(-c3ccccc3)coc2c1	-1	-5	-11	-12	-18	.	.	.
O=Cc1nccc2ccccc12	2	-4	.	.	21	.	.	.
CN1CCN(C(CNC(=O)C(=O)Nc2ccc3c(c2)OCO3)c2ccc(F)cc2)CC1 (stereo not given)	54	-6	-15	-21	-12	20	9	-11
Cn1c(=O)[nH]c(=O)c2c1ncn2CCN1CCOCC1	92*	2	-5	12	4	14	13	9
O=C(CN(CCc1ccccc1)S(=O)(=O)c1ccccc1)N1CCOCC1	.	.	.	.	6	.	.	.
CC(=O)N(Cc1cc2c(C)cc(C)cc2[nH]c1=O)C1CCCCC1	-7	-4	-7	-16	6	.	.	.
C[C@H](O)[C@@H]1CN2CCc3c([nH]c4cccc(-c5ccccc5)c34)[C@@H]2C[C@@H]1N(C)C(=O)C1CCCCC1	.	.	.	.	-5	.	.	.
Cc1[nH]n(-c2nc(-c3ccc(Cl)cc3)cs2)c(=O)c1N=Nc1ccc(O)cc1	70*	3	-90	26	-6	71*	35*	29*
CC(C)=CCSc1nnc([C@@H](NC(=O)OC(C)(C)C)C(C)C)o1	60*	-5	15	-3	8	10	25*	-32
CCn1c(SCC(=O)Nc2ccc(S(=O)(=O)Nc3cc(C)nc(C)n3)cc2)nc2sc(C)c(C)c2c1=O	.	.	.	.	0	.	.	.
CCn1c(-c2ccsc2)nc2c1c(=O)[nH]c(=O)n2Cc1ccccc1	62*	-6	-1	-5	-19	27	1	-8
CCOc1ccc(NS(=O)(=O)c2ccc3c(c2)N(C(C)=O)CCS3)cc1	55	-9	-11	-1	15	14	4	9
CC1(C)N=C(N)N=C(N)N1c1cc(Cl)ccc1Cl	.	1	.	.	-6	.	.	.
COc1cc(/C=C2\CC/C(=C\c3cc(OC)c(O)c(OC)c3)C2=O)cc(OC)c1O	12	0	9	-1	32	.	.	.
Cc1cc(Nc2ccccc2Br)n2nc(C)nc2n1	54	3	-8	5	6	12	4	8
C[C@H]1[C@@H](NC(=O)C2CCC2)CC[C@@]23CCCN2C(=O)CCC[C@@H]13	.	.	.	.	-8	.	.	.
CC(C)(C)c1ccc(-c2nnc(SCC(=O)Nc3ccccc3-c3ccccc3)n2Cc2ccco2)cc1	.	.	.	.	11	.	.	.
Cc1ccc(S(=O)(=O)N2CCC(=O)N(CCOCc3ccccc3)CC2)cc1	0	-3	12	21	-3	.	.	.
SMILES	Gli-Sufu block	GalR3 antag	697 NFkB inh	Jurkat NFkB inh	COUP-TFII inh	Gli antag conf	SufuKO cytotox	Wnt3a counter
CCOC(=O)Cn1c2c(c(=N)c3c1CCC3)CCC2	-4	0	-48	-9	-2	.	.	.
CC1(c2nnnn2C2CCCCC2)CSCC(=O)N1CCc1ccc(O)cc1 (stereo not given)	.	.	.	.	-7	.	.	.
CCCCCCNC(=O)c1c(N)[nH]c(C(=O)c2ccccc2)c1-c1ccc(O)cc1	.	.	.	.	-7	.	.	.
COc1ccc(-n2ncc3c(N4CCN(c5cccc(C)c5C)CC4)ncnc32)cc1	4	1	-2	10	-3	.	.	.
COc1ccc(C(=O)NCCN(C)C)c2nc3ccccc3cc12	64*	-4	.	.	-84	70*	38*	-281
CN1/C(=C\C(=O)CN2C(=O)NC3(CCCCCC3)C2=O)C(C)(C)c2ccccc21	70*	-6	-41	-9	-12	41	52*	-31
COc1ccc(NC(=S)Nc2ccc(Oc3ccccc3)cc2)cc1	77*	-1	-2	8	5	38	22	0
O=C1OCC2=C1C(c1ccc(F)cc1)c1cc3c(cc1N2)OCO3 (stereo not given)	56*	5	.	.	-69	58*	62*	25
COC(=O)C1CN(Cc2ccc(F)cc2)CCS(=O)(=O)N1Cc1cn(Cc2ccc(C)cc2)nn1 (stereo not given)	.	.	.	.	7	.	.	.
CC(C)Cn1c(N)c(C(=O)COC(=O)C2Cc3ccccc3CN2S(C)(=O)=O)c(=O)n(C)c1=O (stereo not given)	56*	-8	-1	13	26	61*	31*	8
COc1ccc(NC(=O)N(C)[C@H]2C[C@H]3c4[nH]c5c(-c6cccc(C)c6)cccc5c4CCN3C(=O)[C@H]2[C@H](C)O)cc1	.	.	.	.	1	.	.	.
COc1cc2[nH]c(=O)n(Cc3ccccc3Cl)c(=O)c2cc1OC	55	-4	16	-9	2	31	6	10
Cc1ccc2c(c1)C1CS(=O)(=O)N(Cc3ccccc3)CN1C2 (stereo not given)	.	.	.	.	-1	.	.	.
C=CCn1nc([N+](=O)[O-])nc1Sc1cccc2cccnc12	68*	.	-17	10	.	48*	15	-93
Cc1cccc(OC(C)CCN2CCC(C(O)(c3ccccc3)c3ccccc3)CC2)c1 (stereo not given)	.	.	.	.	-8	.	.	.
CSc1nc(N)nc2c1ncn2CC(=O)N1CCN(Cc2c(C)cc(C)cc2C)CC1	51	-8	26	34	51*	62*	27*	44*
C[C@@H]1OC(c2ccccc2)N(C)[C@H]2C[C@H]3c4[nH]c5cccc(-c6ccccc6)c5c4CCN3C[C@@H]12 (stereo not given in full)	.	.	.	.	5	.	.	.
O=C(Cn1c(-c2ccccc2)c[n+]2ccsc12)c1ccc(Br)cc1	50	2	-33	-23	-18	45*	17	-31
Cc1nc(Nc2ccccc2)sc1C(=O)c1ccc(F)cc1	-14	-13	-72	-53	-32	.	.	.
N#Cc1cccc(NC(=O)OCCCN2CCC3(CCCCC3)C2=O)c1	.	.	.	.	-2	.	.	.
CC(C)c1nc(SCC(=O)N2CCCCCC2)c2c(=O)n(C)c(=O)n(C)c2n1	20	-3	-14	4	-24	.	.	.
